Laboratory results: ChEMBL document CHEMBL2218924, “A broad activity screen in support of a chemogenomic map for kinase signalling research and drug discovery” (Biochem J, 2013)

Assays:
[1] = biological target: T1, Serine/threonine-protein kinase TBK1 (Homo sapiens) (UniProt Q9UHD2); conditions: at 10 µM
T1 sequence (whole entry): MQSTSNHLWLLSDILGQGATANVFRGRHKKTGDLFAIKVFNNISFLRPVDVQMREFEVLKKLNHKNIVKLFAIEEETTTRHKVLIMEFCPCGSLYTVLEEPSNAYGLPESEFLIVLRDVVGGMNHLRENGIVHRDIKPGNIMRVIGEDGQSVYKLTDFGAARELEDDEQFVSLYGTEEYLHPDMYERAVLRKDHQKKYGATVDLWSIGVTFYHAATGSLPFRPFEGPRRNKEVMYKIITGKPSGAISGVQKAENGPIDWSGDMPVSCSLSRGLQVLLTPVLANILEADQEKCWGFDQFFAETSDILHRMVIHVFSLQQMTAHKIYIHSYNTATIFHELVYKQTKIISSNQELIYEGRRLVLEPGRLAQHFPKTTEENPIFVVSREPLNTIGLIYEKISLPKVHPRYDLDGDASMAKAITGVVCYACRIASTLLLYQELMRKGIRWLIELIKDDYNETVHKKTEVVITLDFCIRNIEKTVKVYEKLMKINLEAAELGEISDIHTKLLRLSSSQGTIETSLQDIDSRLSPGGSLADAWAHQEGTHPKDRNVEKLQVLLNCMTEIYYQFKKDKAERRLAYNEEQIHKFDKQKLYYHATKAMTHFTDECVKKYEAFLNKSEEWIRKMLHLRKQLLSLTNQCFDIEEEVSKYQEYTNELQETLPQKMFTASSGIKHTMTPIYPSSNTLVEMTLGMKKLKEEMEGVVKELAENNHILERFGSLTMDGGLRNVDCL

[2] = biological target: T2, TGF-beta receptor type-1 (Homo sapiens) (UniProt P36897); conditions: at 1 µM
T2 sequence (whole entry): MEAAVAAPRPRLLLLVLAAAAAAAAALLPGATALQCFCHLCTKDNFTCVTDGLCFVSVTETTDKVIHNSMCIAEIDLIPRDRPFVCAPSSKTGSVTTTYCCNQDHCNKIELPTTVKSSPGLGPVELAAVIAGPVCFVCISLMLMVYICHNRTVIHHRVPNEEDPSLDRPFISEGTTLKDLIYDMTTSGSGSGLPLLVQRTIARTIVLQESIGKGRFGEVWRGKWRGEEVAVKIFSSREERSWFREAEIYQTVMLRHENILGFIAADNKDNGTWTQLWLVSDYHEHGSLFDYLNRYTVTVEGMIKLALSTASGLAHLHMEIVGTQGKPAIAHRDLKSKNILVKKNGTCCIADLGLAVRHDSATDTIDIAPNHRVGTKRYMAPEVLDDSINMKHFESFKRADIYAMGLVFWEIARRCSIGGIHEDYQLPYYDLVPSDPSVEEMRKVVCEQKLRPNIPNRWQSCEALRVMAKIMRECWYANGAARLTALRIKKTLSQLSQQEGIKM

[3] = biological target: T2, TGF-beta receptor type-1 (Homo sapiens); conditions: at 10 µM
[4] = biological target: T3, Inhibitor of nuclear factor kappa-B kinase subunit alpha (Homo sapiens) (UniProt O15111); conditions: at 1 µM
T3 sequence (whole entry): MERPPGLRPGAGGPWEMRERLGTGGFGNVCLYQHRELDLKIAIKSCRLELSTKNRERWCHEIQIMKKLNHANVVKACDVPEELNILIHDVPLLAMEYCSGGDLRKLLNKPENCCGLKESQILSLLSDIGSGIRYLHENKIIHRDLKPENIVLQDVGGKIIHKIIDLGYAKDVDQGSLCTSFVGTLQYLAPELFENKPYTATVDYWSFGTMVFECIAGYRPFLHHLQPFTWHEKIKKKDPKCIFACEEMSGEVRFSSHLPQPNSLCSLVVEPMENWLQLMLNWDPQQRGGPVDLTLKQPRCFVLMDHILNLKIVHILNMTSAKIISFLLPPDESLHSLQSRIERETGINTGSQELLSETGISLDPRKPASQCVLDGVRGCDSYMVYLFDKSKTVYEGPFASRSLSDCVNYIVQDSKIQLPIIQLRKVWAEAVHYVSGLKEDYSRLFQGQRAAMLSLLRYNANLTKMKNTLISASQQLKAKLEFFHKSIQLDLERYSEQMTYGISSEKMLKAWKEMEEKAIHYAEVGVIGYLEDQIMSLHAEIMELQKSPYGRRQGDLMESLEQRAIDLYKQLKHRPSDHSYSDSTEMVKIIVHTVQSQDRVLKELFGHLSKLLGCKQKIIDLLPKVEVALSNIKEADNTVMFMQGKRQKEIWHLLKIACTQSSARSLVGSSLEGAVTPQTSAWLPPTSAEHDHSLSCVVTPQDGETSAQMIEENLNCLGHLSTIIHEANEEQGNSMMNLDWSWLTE

[5] = biological target: T3, Inhibitor of nuclear factor kappa-B kinase subunit alpha (Homo sapiens); conditions: at 10 µM
[6] = biological target: T4, Inhibitor of nuclear factor kappa-B kinase subunit beta (Homo sapiens) (UniProt O14920); conditions: at 1 µM
T4 sequence (whole entry): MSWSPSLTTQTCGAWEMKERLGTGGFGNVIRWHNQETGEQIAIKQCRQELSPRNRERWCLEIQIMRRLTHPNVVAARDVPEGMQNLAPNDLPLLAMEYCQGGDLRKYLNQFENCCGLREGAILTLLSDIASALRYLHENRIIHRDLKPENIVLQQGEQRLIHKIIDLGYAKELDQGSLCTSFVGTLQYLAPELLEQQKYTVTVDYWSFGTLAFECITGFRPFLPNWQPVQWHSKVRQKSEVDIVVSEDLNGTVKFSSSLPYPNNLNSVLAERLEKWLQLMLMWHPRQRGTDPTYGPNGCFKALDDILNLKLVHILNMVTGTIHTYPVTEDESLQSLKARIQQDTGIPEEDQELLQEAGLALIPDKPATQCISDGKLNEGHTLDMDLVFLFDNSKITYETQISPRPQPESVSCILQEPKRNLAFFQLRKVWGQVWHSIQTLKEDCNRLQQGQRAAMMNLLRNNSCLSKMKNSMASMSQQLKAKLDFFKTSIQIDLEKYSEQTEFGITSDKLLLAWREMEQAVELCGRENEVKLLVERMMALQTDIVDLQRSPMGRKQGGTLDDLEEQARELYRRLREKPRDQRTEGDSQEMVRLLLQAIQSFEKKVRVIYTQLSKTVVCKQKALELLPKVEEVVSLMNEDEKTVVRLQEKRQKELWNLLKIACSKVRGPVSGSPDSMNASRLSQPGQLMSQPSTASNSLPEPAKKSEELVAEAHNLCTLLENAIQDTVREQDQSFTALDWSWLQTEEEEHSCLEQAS

[7] = biological target: T4, Inhibitor of nuclear factor kappa-B kinase subunit beta (Homo sapiens); conditions: at 10 µM
[8] = biological target: Insulin receptor (Homo sapiens) (UniProt P06213); conditions: at 1 µM
Chain of Insulin receptor (Homo sapiens) (P06213 28-758 limits assumed): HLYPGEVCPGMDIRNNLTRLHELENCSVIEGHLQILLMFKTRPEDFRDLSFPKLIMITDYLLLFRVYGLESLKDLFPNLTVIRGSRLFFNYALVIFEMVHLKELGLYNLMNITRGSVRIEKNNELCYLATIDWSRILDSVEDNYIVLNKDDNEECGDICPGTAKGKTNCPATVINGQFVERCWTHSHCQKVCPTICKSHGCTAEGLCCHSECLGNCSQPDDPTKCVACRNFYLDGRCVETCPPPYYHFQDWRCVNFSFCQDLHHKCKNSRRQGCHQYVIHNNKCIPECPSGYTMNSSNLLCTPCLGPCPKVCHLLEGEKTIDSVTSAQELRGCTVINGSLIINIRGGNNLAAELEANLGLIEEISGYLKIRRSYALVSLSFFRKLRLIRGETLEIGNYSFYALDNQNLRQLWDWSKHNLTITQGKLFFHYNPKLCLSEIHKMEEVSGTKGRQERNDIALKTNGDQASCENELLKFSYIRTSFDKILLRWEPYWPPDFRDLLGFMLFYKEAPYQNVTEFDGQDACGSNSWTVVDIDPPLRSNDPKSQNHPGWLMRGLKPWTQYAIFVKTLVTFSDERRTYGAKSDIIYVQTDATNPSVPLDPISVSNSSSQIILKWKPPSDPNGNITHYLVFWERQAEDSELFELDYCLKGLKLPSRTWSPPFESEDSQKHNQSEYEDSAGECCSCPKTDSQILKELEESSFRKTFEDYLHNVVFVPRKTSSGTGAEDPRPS
Chain of Insulin receptor (Homo sapiens) (P06213 763-1382 limits assumed): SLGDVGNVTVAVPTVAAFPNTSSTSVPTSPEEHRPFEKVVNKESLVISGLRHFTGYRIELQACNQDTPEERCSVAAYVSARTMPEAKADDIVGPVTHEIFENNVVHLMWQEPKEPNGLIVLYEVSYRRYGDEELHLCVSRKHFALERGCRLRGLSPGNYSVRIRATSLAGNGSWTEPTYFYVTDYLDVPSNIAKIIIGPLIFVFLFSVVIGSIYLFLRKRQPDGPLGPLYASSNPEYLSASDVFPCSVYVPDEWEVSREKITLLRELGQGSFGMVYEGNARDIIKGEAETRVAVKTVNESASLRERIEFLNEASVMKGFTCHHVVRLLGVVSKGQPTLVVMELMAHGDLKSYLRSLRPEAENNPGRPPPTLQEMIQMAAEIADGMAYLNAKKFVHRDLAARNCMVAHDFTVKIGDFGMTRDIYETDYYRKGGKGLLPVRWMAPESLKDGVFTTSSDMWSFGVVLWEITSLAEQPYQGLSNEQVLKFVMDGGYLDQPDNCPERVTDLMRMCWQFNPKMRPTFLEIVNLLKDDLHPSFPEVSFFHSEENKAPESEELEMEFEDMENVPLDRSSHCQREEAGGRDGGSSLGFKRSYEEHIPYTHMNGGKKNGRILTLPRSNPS

[9] = biological target: Insulin-like growth factor 1 receptor (Homo sapiens) (UniProt P08069); conditions: at 1 µM
Chain of Insulin-like growth factor 1 receptor (Homo sapiens) (P08069 31-736 limits assumed): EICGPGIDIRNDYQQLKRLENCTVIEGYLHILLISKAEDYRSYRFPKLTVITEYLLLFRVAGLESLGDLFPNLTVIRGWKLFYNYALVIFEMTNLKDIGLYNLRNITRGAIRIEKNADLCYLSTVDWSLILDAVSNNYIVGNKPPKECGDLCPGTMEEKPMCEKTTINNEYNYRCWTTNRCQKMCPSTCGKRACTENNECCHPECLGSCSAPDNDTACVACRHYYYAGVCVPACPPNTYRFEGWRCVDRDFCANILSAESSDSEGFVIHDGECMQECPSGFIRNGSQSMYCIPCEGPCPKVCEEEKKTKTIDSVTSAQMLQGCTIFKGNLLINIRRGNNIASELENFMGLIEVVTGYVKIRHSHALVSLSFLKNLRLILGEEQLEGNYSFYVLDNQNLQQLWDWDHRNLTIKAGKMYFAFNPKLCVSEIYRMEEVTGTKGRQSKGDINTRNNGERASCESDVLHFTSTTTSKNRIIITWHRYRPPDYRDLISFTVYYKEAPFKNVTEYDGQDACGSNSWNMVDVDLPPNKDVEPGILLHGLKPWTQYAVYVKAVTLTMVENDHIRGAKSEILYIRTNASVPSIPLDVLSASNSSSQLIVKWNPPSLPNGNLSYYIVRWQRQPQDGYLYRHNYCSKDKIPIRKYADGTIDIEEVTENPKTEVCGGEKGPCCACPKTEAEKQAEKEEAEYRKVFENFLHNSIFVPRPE
Chain of Insulin-like growth factor 1 receptor (Homo sapiens) (P08069 741-1367 limits assumed): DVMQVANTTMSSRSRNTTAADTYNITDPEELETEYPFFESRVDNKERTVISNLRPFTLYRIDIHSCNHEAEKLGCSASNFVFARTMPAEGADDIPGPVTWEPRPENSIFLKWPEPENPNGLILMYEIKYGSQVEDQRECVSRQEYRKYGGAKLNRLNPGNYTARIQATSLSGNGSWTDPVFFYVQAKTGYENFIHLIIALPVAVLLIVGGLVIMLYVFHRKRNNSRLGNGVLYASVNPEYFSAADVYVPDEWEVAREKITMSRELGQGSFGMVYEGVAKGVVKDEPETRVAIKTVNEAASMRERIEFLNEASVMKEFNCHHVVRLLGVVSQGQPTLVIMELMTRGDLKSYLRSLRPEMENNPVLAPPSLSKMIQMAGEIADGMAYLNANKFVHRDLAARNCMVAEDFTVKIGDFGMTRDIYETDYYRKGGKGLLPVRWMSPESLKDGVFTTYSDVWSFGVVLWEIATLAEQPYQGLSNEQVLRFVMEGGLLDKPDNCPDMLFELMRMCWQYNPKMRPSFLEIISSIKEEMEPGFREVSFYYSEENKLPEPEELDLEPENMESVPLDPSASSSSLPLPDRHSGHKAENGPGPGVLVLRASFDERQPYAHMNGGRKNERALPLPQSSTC

[10] = biological target: Insulin-like growth factor 1 receptor (Homo sapiens) (UniProt P08069); conditions: at 10 µM

| SMILES | residual activity [1] | residual activity [2] | residual activity [3] | residual activity [4] | residual activity [5] | residual activity [6] | residual activity [7] | residual activity [8] | residual activity [9] | residual activity [10] |
| --- | --- | --- | --- | --- | --- | --- | --- | --- | --- | --- |
| N#Cc1cnc2cnc(NCc3cccnc3)cc2c1Nc1ccc(F)c(Cl)c1 | 2% | 126% | 123% | 74% | 58% | 84% | 74% | 136% |  |  |
| CO[C@@H]1[C@H](N(C)C(=O)c2ccccc2)C[C@H]2O[C@]1(C)n1c3ccccc3c3c4c(c5c6ccccc6n2c5c31)C(=O)NC4 | 1% | 85% |  | 101% | 91% |  | 84% | 87% | 92% | 84% |
| O=C(Nc1cccc(Nc2nccc(Nc3cccc(C(F)(F)F)c3)n2)c1)C1CC1 | 32% | 105% | 72% | 113% | 88% | 74% | 52% | 22% | 90% | 96% |
| COc1cc2ncnc(N3CCN(C(=O)Nc4ccc(Oc5ccccc5)cc4)CC3)c2cc1OC | 53% | 80% | 76% | 103% |  | 113% | 115% | 115% |  |  |
| Nc1n[nH]c2nnc(-c3c(-c4ccccc4)nn4ccccc34)cc12 | 67% | 88% | 83% | 115% | 107% | 102% | 102% | 70% | 82% | 76% |
| COc1cc2ncc(-c3ccccc3)nc2cc1OC | 76% |  |  |  |  | 95% | 95% |  |  |  |
| Cc1ccc(NC2=CC(=O)c3sc(C)nc3C2=O)cc1 | 74% | 90% | 83% | 107% | 103% | 106% | 98% | 95% | 95% | 92% |
| Cn1cnc2cc3c(Nc4cccc(Br)c4)ncnc3cc21 | 63% | 86% | 85% | 92% | 104% | 95% | 94% | 102% | 109% | 90% |
| CN(C)c1ccc(/C=C2\C(=O)Nc3ccccc32)cc1 | 45% | 93% | 98% | 102% | 120% | 112% | 93% | 99% | 105% | 103% |
| Cc1cncc2cccc(S(=O)(=O)N3CCCN(C(=O)CN)C[C@H]3C)c12 | 55% | 78% | 86% | 93% |  |  |  |  |  |  |
| N#CC(C#N)=C(N)/C(C#N)=C/c1ccc(O)cc1 | 72% | 91% | 91% | 96% | 92% | 99% | 93% |  |  |  |
| CN(C)CCCn1cc(C2=C(c3c[nH]c4ccccc34)C(=O)NC2=O)c2ccccc21 | 22% | 91% | 71% | 101% | 58% | 104% | 82% |  | 110% |  |
| O=C(O)c1ccc2c3c1cccc3c(=O)n1c3ccccc3nc21 | 4% | 111% | 102% | 109% | 106% | 112% | 93% | 117% | 113% | 107% |
| Nc1ccc2ncnc(NCCc3ccc(Oc4ccccc4)cc3)c2c1 | 62% | 117% | 112% | 107% | 101% | 115% | 110% | 139% | 116% | 119% |
| N#CCCc1ccc2c(c1)-c1[nH]c3ccc([N+](=O)[O-])cc3c1CC(=O)N2 | 13% | 73% | 28% |  |  |  |  | 118% |  |  |
| CNc1cc2c(Nc3cccc(Br)c3)ncnc2cn1 | 64% | 87% | 94% | 108% | 101% | 92% | 76% | 91% | 96% | 94% |
| c1ccc(-c2n[nH]c3c2oc2ccccc23)cc1 | 55% | 82% | 88% | 97% | 88% |  |  |  |  |  |
| CC#CC(=O)Nc1cc2c(Nc3ccc(F)c(Cl)c3)ncnc2cn1 | 72% | 74% | 89% | 97% | 95% | 96% | 96% | 101% | 98% | 93% |
| Cc1ccc(S(=O)(=O)/C=C/C#N)cc1 | 81% | 98% | 81% | 100% | 100% | 108% | 107% | 94% | 88% | 98% |
